# Reference: PubChem BioAssay AID2232 (The Scripps Research Institute Molecular Screening Center, 2010)
# About 790 (72%) of roughly 1,100 compounds were called active. The set was probably picked from earlier hits. A selection follows. Values without a mark were called inactive.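 Rule for the calls: active = mean inhibition across replicates above the hit cutoff set in the primary screen (cut at about 26% in these data); inactive = the rest.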
# Target: Acyl-protein thioesterase 2 (Homo sapiens) (UniProt O95372)
# Sequence (O95372 whole entry, looked up): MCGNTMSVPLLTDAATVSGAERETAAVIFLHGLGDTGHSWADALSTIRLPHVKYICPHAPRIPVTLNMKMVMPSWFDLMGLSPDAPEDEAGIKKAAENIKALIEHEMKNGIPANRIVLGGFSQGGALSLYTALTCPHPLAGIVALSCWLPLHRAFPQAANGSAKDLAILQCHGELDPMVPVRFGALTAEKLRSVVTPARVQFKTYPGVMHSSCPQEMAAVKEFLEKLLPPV
# Assay: inhibition of human lysophospholipase 2 – biochemical, fluorescence polarization, FP-Rh probe ABPP, counter-screen for PME1 inhibitor project, confirmation (AID 2232);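 note: blocked labeling of the enzyme by serine hydrolase FP-Rh probe lowers polarization; 0% = enzyme with DMSO and 100% = wells lacking LYPLA2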
# Details: recombinant LYPLA2, FP-Rh probe fluorescence polarization; at 5.9 µM; hits give high values
row,SMILES,inhibition
1,Cc1ccc(C(c2sc3nc(C)nn3c2O)N2CCN(c3ccc(F)cc3)CC2)cc1 (stereo not drawn),30% (active)
2,CCC(=O)c1ccc(OCC(O)CN2CCN(c3cccc(C(F)(F)F)c3)CC2)cc1 (stereo not drawn),62.3% (active)
3,Cc1c(C)c2ccc(OCC(=O)N3CCN(c4cccc(Cl)c4)CC3)cc2oc1=O,45.7% (active)
4,CCC(=C/c1sc2ccc3ccccc3c2[n+]1C)/C=C1\Sc2ccc3ccccc3c2N1C,0.49%
5,O=C1C2CCCN2C(=O)N1CCCCN1CCN(c2cccc(C(F)(F)F)c2)CC1 (stereo not drawn),55.6% (active)
6,COc1ccccc1C(=O)NC(CCSC)C(=O)N1CCN(C/C=C/c2ccccc2)CC1 (stereo not drawn),31.7% (active)
7,Cc1nn2c(=O)cc(COC(=O)c3ccc(NC(=O)C(C)(C)C)cc3)nc2s1,27.5% (active)
8,Cc1ccc(N2CCN(C3=NC(=O)/C(=C\c4cccs4)S3)CC2)cc1,56.2% (active)
9,O=C(c1ccco1)N1CCN(C(=S)Nc2cc(F)cc(F)c2)CC1,44.1% (active)
10,CCCCCC1CCC(c2nnc(SCC(C)=O)o2)CC1 (stereo not drawn),37.8% (active)
11,O=C(COc1ccc(Cl)cc1)N1CCN(c2cccc(C(F)(F)F)c2)CC1,63.1% (active)
12,Cc1nc([N+](=O)[O-])cn1CC(=O)Nc1ccc2c(c1)OCO2,26.8% (active)
13,CCOC(=O)c1cc2cc(-c3c(C(=O)OCC)oc4cc(O)cc(O)c4c3=O)ccc2o1,36.7% (active)
14,Cc1cccc(OCC(O)CN2CCN(CCN3C(=O)c4cccc5cccc(c45)C3=O)CC2)c1C (stereo not drawn),42.9% (active)
15,COCCOC(=O)c1sc(=S)n(CCOC)c1N,21.3%
16,O=C(COc1ccc(NC(=O)c2ccccc2[N+](=O)[O-])cc1)c1ccc(F)cc1,34.8% (active)
17,COc1ccc(-c2nc(CS(=O)CC(=O)NCc3ccccn3)c(C)o2)cc1 (stereo not drawn),9.85%
18,CC(=O)c1ccc(N2CCN(C(=O)C3CCN(S(=O)(=O)c4ccc5c(c4)CC(C)N5C(=O)C4CC4)CC3)CC2)cc1 (stereo not drawn),72% (active)
19,Nc1[nH][nH]c(=O)c1N=Nc1ccc2c(c1)OCO2,1.18%
20,Cc1nn(Cc2ccccc2)c(C)c1CNC(=O)c1ccc(F)c(S(=O)(=O)N2CCOCC2)c1,-0.54%
21,O=C(CCCN1C(=O)c2cccc3cccc(c23)C1=O)N1CCN(Cc2ccc3c(c2)OCO3)CC1,55.4% (active)
22,O=C(CC1SC(N2CCCC2)=NC1=O)Nc1ccc(C(=O)NCCc2ccc(F)cc2)cc1 (stereo not drawn),43.7% (active)
23,CN(CCc1ccccn1)C(=O)c1ccc(OC2CCN(CCc3ccccc3)CC2)cc1,21.1%
24,CSc1cccc(NC(=O)CN2C(=O)COc3ccc(S(=O)(=O)N4CCOCC4)cc32)c1,33.8% (active)

row,SMILES,inhibition
1,Cc1nc([N+](=O)[O-])cn1CC(=O)Nc1ccc(Cl)cc1,34.4% (active)
2,O=C(Cc1ccc(-n2c(=O)[nH]c3ccccc3c2=O)cc1)N1CCN(c2cccc(Cl)c2)CC1,48.3% (active)
3,O=C(c1cc(-c2ccc(Cl)cc2)on1)N1CCN(c2ccccc2)CC1,2.82%
4,COc1ccc(N2CC(C(=O)NCCN3C(=O)S/C(=C\c4cccnc4)C3=O)CC2=O)c(OC)c1 (stereo not drawn),6.43%
5,CCOc1ccc(C(=O)NC(=S)Nc2ccc(N3CCOCC3)c(Cl)c2)cc1[N+](=O)[O-],21.8%
6,Cc1ccc(/C=N/NC(=O)C(NC(=O)c2ccccc2)c2n[nH]c(=O)c3ccccc23)cc1 (stereo not drawn),56.2% (active)
7,CCN(CC)c1ccc(C(=O)NNC(=O)CCc2nc3ccccc3c(=O)[nH]2)cc1,1.17%
8,CCc1ccc(NC(=O)c2ccc(Cn3cc([N+](=O)[O-])cn3)cc2)cc1,19.7%
9,O=C(Nc1ccc(N2CCN(C(=O)c3cccs3)CC2)cc1)c1cccnc1Cl,37.2% (active)
10,COc1ccc(C(C#N)Nc2ccc(C)cc2)cc1 (stereo not drawn),3.09%
11,COc1ccc(CCNc2nc(-c3cccc(NC(C)=O)c3)cs2)cc1OC,3.07%
12,O=[N+]([O-])c1ccc(N2CCN(CC(O)COc3ccccc3)CC2)cc1 (stereo not drawn),29.1% (active)
13,COc1ccc(N2CCN(C(=O)c3ccc(N4CCCCS4(=O)=O)cc3)CC2)cc1,56.2% (active)
14,O=C(CCCN1C(=O)CSc2ncccc21)N1CCN(c2cccc(C(F)(F)F)c2)CC1,60.9% (active)
15,CCCCCCOc1ccc(OC(=O)c2cccnc2)cc1,59.1% (active)
16,O=C(Nc1ccc(N2CCN(C(=O)c3ccccc3)CC2)c(Cl)c1)c1cccnc1,27% (active)
17,Cc1cc(C)c(C#N)c(SCc2[nH]nc3c2C(c2ccccc2)C(C#N)=C(N)O3)n1 (stereo not drawn),48.2% (active)
18,Cc1cc(OCCCN2CCN(Cc3ccccc3)CC2)ccc1[N+](=O)[O-],40.4% (active)
19,N#Cc1ccc(C2=CC(=O)C[C@H](c3ccc(Cl)cc3)C2)cc1,42% (active)
20,CC(=O)N1c2ccc(S(=O)(=O)N3CCC(C(=O)N4CCN(c5ccccc5)CC4)CC3)cc2CC1C (stereo not drawn),47.4% (active)
21,O=[N+]([O-])c1ccc(Oc2ccc(F)cc2Br)c2ccncc12,33.5% (active)
22,N#Cc1cc([N+](=O)[O-])ccc1Oc1cccc(/C=N/NC(=O)c2ccc(Cl)cc2)c1,15.7%
23,CCC(CC)COC(=O)C1=C(C)NC(=O)NC1c1ccc([N+](=O)[O-])cc1 (stereo not drawn),48.5% (active)
24,CCN(CC)C(=O)CC1(c2ccccc2OC)CCOC(C(C)C)C1 (stereo not drawn),4.28%
